From PubChem BioAssay
This is a sample that favours compounds with a hit; in the whole collection about 1.6% have one here.
KCNQ2 pot = potentiators of rat KCNQ2 potassium channel | O88943 | CHO-K1 KCNQ2, FluxOR thallium flux fluorescence; stronger effect = higher value | B-score at 10 µM | 0.54% of 310,000 active | AID 2239;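 active = fluorescence ratio B-score at least 3 SD of library B-scores, with initial fluorescence B-score within 3 of them, cut at about 5.3 in these data; same plate scores as AID 2156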;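 also: B-score of peak minus minimum over baseline fluorescence ratio after K+ and Tl+ stimulus; positive B-score means potentiation of KCNQ2 with more thallium influx and brighter signal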
KCNQ2 inh = blocks the rat KCNQ2 potassium channel. O88943. CHO-K1 KCNQ2, FluxOR thallium flux, 20 min; stronger effect = lower value. B-score at 10 µM. 1.1% of 310,000 active. AID 2156;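 active = fluorescence ratio B-score at most minus 3 library SDs, with starting brightness B-score within 2 library SDs, cut at about -5.5 in these data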
Kir21 conf inh = confirmation of mouse Kir2.1 potassium channel inhibitors | shares compounds with KCNQ2 pot | Kir2.1-expressing cells, FluxOR thallium flux fluorescence; stronger effect = lower value | Tl flux remaining, % of negative control (stronger effect = lower value), % at 10 µM | 41% of 2,300 active;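 active = Primary-screen hit whose thallium flux fell at least 3 control SD below untreated wells in both duplicates, with normal baseline fluorescence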;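 also: 0% = blank wells without stimulus and 100% = stimulated no-compound controls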
HEK293 ctr = parental HEK293 activity in Kir2.1 inhibitor counter-screen; shares compounds with KCNQ2 pot; parental HEK293 cells, FluxOR thallium flux fluorescence; 0% = unstimulated blank wells; FluxOR signal as % of negative control (100 = no effect), % at 10 µM; 19% of 2,300 active; AID 2105;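 active = dye signal at least 3 control SD above or below untreated wells in both duplicates, raw fluorescence within 3, either direction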;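 also: percent is based on the flux ratio of peak minus minimum fluorescence over baseline F0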
CHO-K1 Tl ctr = parental CHO-K1 activity in KCNQ2 potentiator counter-screen. shares compounds with KCNQ2 pot. parental CHO-K1 cells, FluxOR thallium flux fluorescence; zero = vehicle mean+3SD, 100% = vehicle-minus-blank window. activity increase over 3SD of controls, % at 10 µM. 43% of 1,200 active. AID 2282;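 active = signal rise of at least 3 SD above the untreated control mean, in both duplicate wells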;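 also: counter screen of KCNQ2 potentiator hits so any rise reflects channel-independent effects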
KCNQ1 pot spec = selectivity of KCNQ2 potentiators: effect on human KCNQ1 | shares compounds with KCNQ2 pot | CHO KCNQ1 stable, FluxOR thallium flux fluorescence; beyond 3SD, as % of vehicle-control signal | activation over 3SD threshold, % at 10 µM | 28% of 1,200 active;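 active = fluorescence ratio rise of at least 3 SD of vehicle wells above their mean, in both replicate wells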;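 also: 0% = vehicle mean plus 3 SD and 100% = vehicle minus unstimulated blank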
KCNQ2 pot confirm = confirmation of rat KCNQ2 potassium channel potentiators | shares compounds with KCNQ2 pot | CHO-KCNQ2 cells, FluxOR thallium flux fluorescence | potentiation, less the hit threshold, % at 10 µM | 68% of 1,200 active | AID 2287;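 active = fluorescence ratio rising 3 SD or more over the vehicle control mean in both replicates, plus primary screen hit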;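 also: peak minus minimum thallium fluorescence divided by baseline after K/Tl stimulus; 0% = vehicle mean plus 3 SD and 100% = vehicle minus unstimulated blank difference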
Kir21 spec = selectivity of KCNQ2 potentiators: effect on mouse Kir2.1; shares compounds with KCNQ2 pot; HEK293 Kir2.1, FluxOR thallium flux fluorescence; activity over 3SD threshold, % at 10 µM; 2% of 1,200 active; AID 2345;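 active = fluorescence ratio rise of at least 3 SD above the vehicle-control mean, seen in both replicates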;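 also: 0% = vehicle mean plus 3 SD and 100% = vehicle minus no-stimulus blank window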
KCNQ2 W236L pot = KCNQ2 potentiators acting on retigabine-insensitive rat KCNQ2 W236L mutant; current increase over 3SD of negative controls (%), stronger effect = higher value, % at 25 µM; 10% of 940 active; CHO KCNQ2-W236L, automated patch clamp current; shares compounds with KCNQ2 pot;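 active = current increase at least 3 SD of the untreated controls above them in both duplicate recordings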
Starred values were filed as active, the others as inactive.

CC(=O)Nc1ccccc1OCC(=O)NCCC1=CCCCC1 was read as KCNQ2 pot 1.32 and KCNQ2 inh inactive.
COc1ccc(Br)cc1S(=O)(=O)N1CC(C)OC(C)C1 (stereo unspecified) was read as KCNQ2 pot 2.86, KCNQ2 inh inactive, Kir21 conf inh 56.5%* and HEK293 ctr inactive.
Clc1cccc(CSc2nccn2-c2ccccc2)c1 was read as KCNQ2 inh inactive, Kir21 conf inh 63.5%* and HEK293 ctr inactive.
For CN(C(=O)c1ccccc1C(=O)OCC(=O)c1ccc(Br)cc1)c1ccccc1 the results were KCNQ2 inh inactive.
CCn1c(Sc2ccc(N)cc2Cl)nc2ccccc21 was read as KCNQ2 inh inactive, Kir21 conf inh 75.5%* and HEK293 ctr inactive.
`Cc1cc2cccc(C)c2nc1SCC(=O)NC1CCCCC1` gave KCNQ2 pot 12.6*, KCNQ2 inh inactive, Kir21 conf inh inactive, HEK293 ctr inactive, CHO-K1 Tl ctr -1.8, KCNQ1 pot spec -7.1, KCNQ2 pot confirm 0.3*, Kir21 spec -27.2 and KCNQ2 W236L pot inactive.
Screening COc1ccc(N2CCN(Cc3nc(N)nc(Nc4ccc(C)c(Cl)c4)n3)CC2)cc1 returned KCNQ2 pot 11.1*, KCNQ2 inh inactive, Kir21 conf inh inactive, HEK293 ctr inactive, CHO-K1 Tl ctr 59.7*, KCNQ1 pot spec 7.2*, KCNQ2 pot confirm 20.7*, Kir21 spec -19.4 and KCNQ2 W236L pot inactive.
For CN(C)S(=O)(=O)c1ccc(C(=O)NNC(=O)C2COc3ccccc3O2)cc1 (stereo unspecified) the results were KCNQ2 inh inactive.
For Cc1cc(C(=O)CSc2nn3c(=O)c(C(C)(C)C)nnc3s2)c(C)n1C the results were KCNQ2 inh inactive.
O=C(CSc1nc2ccccc2[nH]1)N1CCCCC1 was read as KCNQ2 pot 0.33 and KCNQ2 inh inactive.
`NCC(O)COCCC12CC3CC(CC(C3)C1)C2` (stereo unspecified) gave KCNQ2 inh inactive.
CCN1C(=O)[C@H]2[C@@H](c3ccc(-c4ccc(OC)cc4)cc3)N[C@@](C)(C(=O)OC)[C@H]2C1=O was read as KCNQ2 pot 1.54 and KCNQ2 inh inactive.
For CCCCNC(=O)CCSc1ccc(C)cc1 the results were KCNQ2 inh inactive.
For CC(C)Cc1nc2n[nH]c(N)c2c2c1CCCC2 the results were KCNQ2 pot 2.59 and KCNQ2 inh inactive.
Screening CCC(=O)NC(C)C(c1cccs1)N1CCN(c2ccccc2)CC1 (stereo unspecified) returned KCNQ2 pot 0.03 and KCNQ2 inh inactive.
For O=C(CCc1nc2ccccc2s1)NC1CCOC1=O (stereo unspecified) the results were KCNQ2 inh inactive.
Screening Cc1ccc(/C=N/NC(=O)Cc2c(F)cccc2Cl)s1 returned KCNQ2 inh inactive.
Cn1c(=O)c2c(nc(NNC(=O)C(F)(F)F)n2C)n(C)c1=O was read as KCNQ2 inh inactive.
Screening COc1ccc(CNC(=S)NC2CCCC2)cc1 returned KCNQ2 pot 0.39 and KCNQ2 inh inactive.
CCOc1ccc(S(=O)(=O)N2CCC(C(=O)NC3CCCCC3)CC2)cc1 was read as KCNQ2 inh inactive.
O=C(CNc1cccc(S(=O)(=O)N2CCCC2)c1)Nc1ccc(F)c(F)c1 was read as KCNQ2 pot 0.02 and KCNQ2 inh inactive.
CCOc1ccccc1NC(=O)CCCNC(=O)c1ccc(Cl)cc1 was read as KCNQ2 inh inactive.
`Cc1cc2c3c([nH]c2cc1S(=O)(=O)N1CCC2(CC1)OCCO2)CC(C)(C)CC3=O` gave KCNQ2 pot 5.46*, KCNQ2 inh inactive, Kir21 conf inh inactive, HEK293 ctr 62.5%*, CHO-K1 Tl ctr -2.9, KCNQ1 pot spec -23.7, KCNQ2 pot confirm -11.1 and Kir21 spec -26.9.
`CCN1C(=O)CSc2ccc(C(=O)NCc3ccc(OC)cc3)cc21` gave KCNQ2 pot 0.62, KCNQ2 inh inactive, Kir21 conf inh 58.0%* and HEK293 ctr inactive.
`COc1ccc(-c2csc(NC(=S)NC(=O)c3cccs3)n2)cc1Br` gave KCNQ2 pot 7.07*, KCNQ2 inh inactive, Kir21 conf inh inactive, HEK293 ctr 70.0%*, CHO-K1 Tl ctr -5.1, KCNQ1 pot spec -15.8, KCNQ2 pot confirm -1.9 and Kir21 spec -35.2.
For CC(=O)N(CCC(c1ccccc1)c1ccco1)Cc1cccs1 (stereo unspecified) the results were KCNQ2 pot -7.79, KCNQ2 inh -7.79*, Kir21 conf inh 47.0%* and HEK293 ctr inactive.
`CCCNC(=O)CN(c1cccc(F)c1)S(C)(=O)=O` gave KCNQ2 pot 0.22 and KCNQ2 inh inactive.
`CCOCCCn1c(C)nc2c(c1=O)c1nc3ccccc3nc1n2-c1ccc(C)cc1` gave KCNQ2 inh inactive.
Screening Cc1ccc(CSc2nnc([C@@H]3CCCN3C(=O)OC(C)(C)C)o2)cc1 returned KCNQ2 inh inactive, Kir21 conf inh 50.0%* and HEK293 ctr 66.5%*.
`Cc1ccc(Cc2c[nH]c(=S)s2)cc1` gave KCNQ2 pot 7.87*, KCNQ2 inh inactive, Kir21 conf inh inactive, HEK293 ctr 386.0%*, CHO-K1 Tl ctr -3.3, KCNQ1 pot spec -10.1, KCNQ2 pot confirm 62.6*, Kir21 spec -17.5 and KCNQ2 W236L pot inactive.
`Cc1cc(C)cc(OCC(=O)Nc2ccc3c4c(cccc24)CC3)c1` gave KCNQ2 pot 0.25 and KCNQ2 inh inactive.
`O=C(NCc1cccnc1)c1cc2nc(-c3ccc4c(c3)OCO4)cc(C(F)(F)F)n2n1` gave KCNQ2 pot 0.51 and KCNQ2 inh inactive.
Nc1ccc(C(=O)OCC(=O)NC(=O)c2ccccc2)cc1[N+](=O)[O-] was read as KCNQ2 pot 0.12 and KCNQ2 inh inactive.
Screening COc1ccccc1N1CCN(C(=O)c2cc(=O)c3ccc(C)cc3o2)CC1 returned KCNQ2 pot 0.17 and KCNQ2 inh inactive.
For CCCCc1ccc(NC(=S)N2CCCC2)cc1 the results were KCNQ2 pot 0.67 and KCNQ2 inh inactive.
